Screens deposited in PubChem BioAssay by National Center for Advancing Translational Sciences (NCATS).
Most compounds without a hit are left out; they make up all but 19% or so of the library.
Pf growth 96h: P. falciparum growth inhibition at 96 hour, primary screen for plastid delayed-death inhibitors; P. falciparum luciferase reporter growth, 96 h; Potency, µM (top dose mostly 28.7 µM), inactives show at the highest dose activity change, negative = inhibition, most hits filed as inhibitors; AID 504834; 320,000 tested, 6.9% active; also: potency is read from the fitted curve at half-maximal effect; % is scaled to controls: 0 for no effect and ±100 for the full control effect
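P. falciparum expressing integrated firefly luciferase, in erythrocytes at 2% hematocrit, 0.05% parasitemia, incubated with compounds 96 h at 37 C, 5% CO2. Growth inhibition read as loss of luminescence; two-generation exposure targets delayed-death apicoplast inhibitors.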
Shiga inhibitor: blocks Shiga toxin action in Vero cells; Vero cells, Shiga toxin protein synthesis inhibition reporter; inhibition, % at 38.7 µM; 290,000 tested, 9.2% active; in the data active = inhibition mostly above about 28%, no sharp cut-off; inactive = mostly below about 43%; also: 0% is about no effect
Cycloheximide cs: counter-screen hit for Shiga toxin inhibitors, cycloheximide; cell reporter, cycloheximide protein synthesis inhibition counterscreen; max response, %; 300,000 tested, 12% active; AID 2314; in the data active = max response mostly above about 13%, no sharp cut-off; inactive = mostly below about 14%; also: read at 38.3 µM for the half of the compounds with a filed dose; 0% is about no effect
LASV entry inh: Lassa virus entry inhibition. Lassa virus pseudotype entry inhibition, cell reporter. Potency, µM (highest dose often 37.9 µM), without a hit: at the top dose activity change, negative = inhibition, hits mostly inhibitors. 300,000 tested, 1.2% active; calls by dose curve; tested in HEK293 cells; also: potency is read from the fitted curve at half-maximal effect; % is scaled to controls: 0 for no effect and ±100 for the full control effect; nearly all actives have a fitted effect of over 50% in size
Pf growth 48h: inhibits P. falciparum growth in the first generation, 48 h | P. falciparum luciferase growth in erythrocytes, 48 h | Potency, µM (series often up to 28.7 µM), for inactives: top-dose activity change, negative = inhibition, usual class: inhibitors | 310,000 tested, 5.9% active | AID 504832; also: potency is read from the fitted curve at half-maximal effect; % is scaled to controls: 0 for no effect and ±100 for the full control effect
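Growth was read as firefly luciferase luminescence after a 48 h, 37 C, 5% CO2 exposure of compounds to reporter-bearing P. falciparum cultures (0.1% parasitemia, 2% hematocrit final) in Albumax-supplemented RPMI 1640.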
MARV entry inh: blocks Marburg virus binding to or entry into cells. Potency, µM (series often up to 37.8 µM), for inactives: at the top dose activity change, negative = inhibition, actives largely listed as inhibitors. AID 540276. Marburg virus pseudotyped entry inhibition, cell reporter. 300,000 tested, 1.8% active; calls by dose curve; tested in HEK293 cells; also: potency is read from the fitted curve at half-maximal effect; % is scaled to controls: 0 for no effect and ±100 for the full control effect
* hit, by the source's call; ? = inconclusive; . = no result given; + = active, no number; [ ] = remark or other dose. Unless noted, calls follow the shape of the dose curve; as a rule, active = well fitted inhibition curve with a large enough effect; inconclusive = small, poorly fitted or top-dose-only effect, or another doubt; inactive = no such curve, though single readings can be large or run the other way.

SMILES	Pf growth 96h	Shiga inhibitor	Cycloheximide cs	LASV entry inh	Pf growth 48h	MARV entry inh
COc1ccc(CCNc2nc(=S)[nH]c3cc(OC)c(OC)cc23)cc1OC	?	-17	-3	.	?	.
COc1ccccc1C(c1nnnn1CS(=O)(=O)c1ccc(C)cc1)N1CCSCC1 (stereo unspecified)	100%	-19	-5	-17%	9.3µM*	?
O=C(NN=C1CCCCCCC1)c1ccc(F)cc1	4%	76*	24*	11%	-9%	?
Nc1ccc2c(c1Br)Cc1ccccc1-2	.	.	.	19%	.	?
Cc1ccc(CN2C(=O)C(C)Nc3ncnc(N4CCOCC4)c32)cc1 (stereo unspecified)	12µM*	.	.	.	10µM*	.
CCCOC(=O)c1ccc(Cl)c(NC(=O)c2ccc(-c3ccccc3)cc2)c1	53%	10	0	-2%	17%	-4%
COc1ccc2[nH]cc(CCNC(=S)NCCc3ccccc3)c2c1	45%[5.75 µM]	13	0	?	5%	?
COc1ccc(/C=C2\SC(=S)N(CC(=O)N(C)C3CCS(=O)(=O)C3)C2=O)cc1 (stereo unspecified)	-6%	-10	13	.	1%	.
Cc1cccc(N(C(=O)c2sc(C)nc2C)C(C(=O)NCc2ccco2)c2ccccc2)c1 (stereo unspecified)	?	17	-4	?	?	-17%
OCCC1CN(Cc2cccn2-c2cccnc2)CCN1C1CCCC1 (stereo unspecified)	-28%	34	8	.	27%	.
O=C(/C=C/c1ccco1)N(Cc1ccc(F)cc1)C1CCS(=O)(=O)C1 (stereo unspecified)	0%	12	-1	30%[46.1 µM]	26%	5%[46.1 µM]
Cc1ccc(S[C@@H](CCN2CC[C@H](NC(=O)OCc3ccccc3)CCC2=O)c2ccccc2)cc1	?	-4	0	.	3%	.
COc1cc(CN(C)C(C)C(=O)Nc2ccc([N+](=O)[O-])cc2Cl)ccc1OC(F)F (stereo unspecified)	?	-5	-3	?	13µM*	?
Cc1ccc(NC(=O)c2ccccc2NS(=O)(=O)c2ccc(Cl)s2)cc1S(=O)(=O)N1CCOCC1	?	10	-2	?	12µM*	?
CCCC(=O)C1=C(O)C(C(=O)OC)C(C)(C)CC1=NCc1ccccc1 (stereo unspecified)	7.4µM*	-5	0	3%	?	-2%
COc1ccc(NC(=O)COC(=O)C2CC2)cc1S(=O)(=O)N1CCCCC1	?	.	.	.	13µM*	.
O=C(ON=C1CCN(S(=O)(=O)c2ccccc2)CC1)c1cccc(Cl)c1	-3%	13	-3	17%	6%	-6%
Cc1nnsc1S(=O)c1ccc(Cl)c(Cl)c1 (stereo unspecified)	5.2µM*	2	-2	.	.	.
CCN1CCN(Cc2ccc(C(=O)Nc3ccc(C)c(NCc4cnc(NC(=O)OC)cn4)c3)cc2C(F)(F)F)CC1	0.37µM*	1	-4	.	?	.
Cc1ccc(Sc2ncccc2COC(=O)NC(C)C)cc1	118%	118*	37*	?	78%	17%[46.1 µM]
Cc1ccc(-c2nnc(CSc3nnc(C)s3)o2)cc1	.	80	33*	15%	93%	?
O=C(CSc1nnc(NC(=O)Nc2ccccc2)s1)Nc1cccc(F)c1	.	.	.	27%[46.1 µM]	.	.
Cc1c2cnn(-c3ccccc3)c(=O)c2c(C)n1CC(=O)N1CCN(c2cccc(Cl)c2)CC1	.	.	.	-16%[46.1 µM]	.	-13%[46.1 µM]
CCc1ccc(Nc2nnc(SCC(=O)Nc3cccc(S(=O)(=O)NC4=NCCCCC4)c3)s2)cc1	?	+	49*	?	17%	?
CCOC(=O)CSc1nc(C2CC2)cc(-c2ccc(F)cc2)c1C#N	?	-17	-3	13%	?	10%
SMILES	Pf growth 96h	Shiga inhibitor	Cycloheximide cs	LASV entry inh	Pf growth 48h	MARV entry inh
O=C(Nc1nccs1)c1ccc(N2C(=O)[C@@H]3[C@H](C2=O)[C@H]2C=C[C@@H]3C2)cc1	?	54*	26*	.	?	.
Cc1cc(C)cc(OCC(=O)Nc2ccc3c(c2)C(=O)c2ccccc2C3=O)c1	12%	46*	20*	15%	31%	-2%
O=C(NC(=O)c1c(F)cccc1F)Nc1ccccc1SC(F)F	4%	28	11*	-6%[46.1 µM]	-14%	-22%[46.1 µM]
c1ccc(N2CCN(c3ccccc3)C2c2cccs2)cc1	.	94*	30*	13%	-16%	?
CCCCCCCSc1nc(N)cc(=O)[nH]1	7%	-13	-5	7%	.	14%
Cc1ccc(NC(=O)c2c(C)oc3ccc(O)c(CN4CCCCCC4)c23)c(C)c1	.	.	.	?	.	3.5µM*
Cc1cc2c(s1)c1cnn(Cc3c(F)c(F)cc(F)c3F)c(=O)c1n2C	.	16	7	.	.	.
O=S(=O)(Nc1cccc(-c2cn3c(n2)SCC3)c1)c1ccc(F)cc1F	-24%	3	5	-4%	-29%	-21%
COc1ccccc1C/C(N)=N/OC(=O)c1ccc(C)c([N+](=O)[O-])c1	?	5	-4	?	?	?
Cc1cccc(-c2noc(CN(C(=O)CCc3ccccc3)C(C)C)n2)c1	345%	7	-4	-25%	0%	-8%
CN(CC(=O)Nc1cccc(F)c1)C(=O)c1ccc(-c2ccc(Cl)cc2)o1	1.7µM*	71*	23*	.	1.9µM*	.
CCCCC(=O)NC(c1ccccc1Cl)c1c(O)ccc2ccccc12 (stereo unspecified)	62%	-14	-1	-40%	10µM*	-40%
CCOC(=O)CCNC(=O)c1ccc2nc(C3CCCCC3)oc2c1	?	27	17*	7%[46.1 µM]	0%	8%[46.1 µM]
Cn1c(=O)oc2cc(S(=O)(=O)NC3CCCCC3)ccc21	?	-6	3	17%[46.1 µM]	34%	-13%[46.1 µM]
CNC(=O)c1cc(Nc2nnc(C)c3ccccc23)ccc1OC	.	45	3	13%	0%	10%[46.1 µM]
O=C(NCc1ccc(Cl)cc1)c1ccc(Cn2cc(C(F)(F)F)ccc2=O)cc1	?	3	-2	5%	?	25%
O=C1NC(=O)C2(Br)Nc3ccc(Br)cc3C(=O)C2N1 (stereo unspecified)	.	.	.	-14%[46.1 µM]	.	-6%[46.1 µM]
COC(=O)N/N=C/c1cc(C)n(-c2ccc(F)cc2)c1C	11%	88*	37*	2%[46.1 µM]	-2%	16%[46.1 µM]
CCc1ccc(CNC(=O)C2CCC(=O)N2C2CCCCC2)cc1 (stereo unspecified)	27%	-16	-3	-2%	.	19%
Cc1cc(N2CCN(C)CC2)nc2ccc(NC(=S)NCc3cccs3)cc12	-3%	-2	7	?	?	?
NS(=O)(=O)c1ccc(NC(=O)Cn2nc(C(=O)O)c3ccccc3c2=O)cc1	37%	-13	-4	11%[46.1 µM]	29%	-5%[46.1 µM]
CCc1ccc(C(C(=O)NCc2ccc(OC)cc2)N(CCOC)C(=O)Cc2cccs2)cc1 (stereo unspecified)	1.5µM*	-12	2	?	4.1µM*	?
CCC(CC)C(=O)Nc1cccc(C(=O)NCc2ccco2)c1	-5%	11	6	9%	-15%	3%
O=C(NCCc1ccc(C(F)(F)F)cc1)C1CC(=O)N(c2ccc3c(c2)OCCO3)C1 (stereo unspecified)	-2%	.	.	.	?	.
O=C(COc1ccccc1)OCC(=O)c1ccc(O)cc1O	6%	.	.	.	27%	.
CC(=O)c1cccc(NC(=O)Cc2cccs2)c1	5%	19	10	4%	?	14%
CNC(=O)CO/N=C/c1ccc(N(C)C)cc1	77%	29*	22*	-25%[46.1 µM]	24%	?
